# Measured values published in PubChem BioAssay.
# The source made the active and inactive calls. How the calls were made is not given here.
# Target: Pantothenate synthetase (Mycobacterium tuberculosis (strain ATCC 25618 / H37Rv)) (UniProt P9WIL5)
# Assay: Coupled enzyme confirmation of inhibitors against recombinant Mtb PanC (AID 375);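 further: 0% = full reaction with vehicle and 100% = no enzyme background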
# Details: coupled enzyme assay; at 10 µM, stronger effect = higher value
# Pantothenate synthetase (Mycobacterium tuberculosis (strain ATCC 25618 / H37Rv)), sequence (P9WIL5 whole entry, looked up): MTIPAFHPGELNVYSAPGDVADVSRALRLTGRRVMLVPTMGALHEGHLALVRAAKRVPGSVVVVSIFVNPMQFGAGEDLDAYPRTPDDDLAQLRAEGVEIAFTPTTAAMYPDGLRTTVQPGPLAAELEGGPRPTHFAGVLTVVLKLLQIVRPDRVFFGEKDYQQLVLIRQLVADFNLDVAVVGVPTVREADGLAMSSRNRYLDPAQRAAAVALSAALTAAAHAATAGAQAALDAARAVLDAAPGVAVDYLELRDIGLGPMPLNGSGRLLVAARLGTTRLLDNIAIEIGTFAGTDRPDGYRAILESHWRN
row,SMILES,inhibition
1,Cc1ccccc1-n1nc(C)c2cc(C(=O)NCc3cccnc3)sc21,0% (inactive)
2,COc1ccccc1CNC(=O)N[C@@H](Cc1ccccc1)C(=O)O,6% (inactive)
3,COc1ccc(-c2nnc(-c3ccc(N)cc3)o2)cc1,4% (inactive)
4,Cc1cc(C)n(C(=O)CNC(=O)C2COc3ccccc3O2)n1 (configuration not stated),1% (inactive)
5,CC(C)C[C@H](NC(=O)Nc1cccc(C(F)(F)F)c1)C(=O)O,0% (inactive)
6,CC(C)(C)NC(=O)CC(CC(=O)O)c1ccccc1 (configuration not stated),0% (inactive)
7,CCNc1oc(COc2ccccc2F)nc1C#N,9% (inactive)
8,COc1cccc(-n2c(CNc3ccc(F)cc3)nnc2SCC(N)=O)c1,0% (inactive)
9,CCC(=O)N1CCc2cc(S(=O)(=O)CCC(=O)Nc3nc(C)cs3)ccc21,5% (inactive)
10,CC(C)CCNC(=O)Cn1c(NCCC(C)C)nc2c1c(=O)n(C)c(=O)n2C,0% (inactive)
11,O=C(Oc1ccc(Cl)cc1N1C(=O)CCC1=O)c1ccco1,6% (inactive)
12,COc1ccc(S(=O)(=O)N2CCN(Cc3ccc(Cl)cc3)CC2)cc1,0% (inactive)
13,CCCNC(=O)c1ccccc1C(=O)NCCC,0% (inactive)
14,O=C(NCC(c1cccnc1)N1CCN(c2ccc(F)cc2)CC1)OCc1ccccc1 (configuration not stated),0% (inactive)
15,CC1CCC(C(=O)NC(C(=O)NCCN2CCC(C)CC2)C(C)C)CC1 (configuration not stated),0% (inactive)
16,CCOC(=O)c1c(N)c(C#N)nn1-c1ccccc1C(=O)OC,0% (inactive)
17,Cc1nc(SCC#N)c2c(C)c(C)sc2n1,0% (inactive)
18,Cc1ccc(Cn2c(SCC(C)C)nc3c2c(=O)n(C)c(=O)n3C)cc1,3% (inactive)
19,COc1ccc(N(CC(=O)Nc2cc(C)ccc2C)S(=O)(=O)c2c(C)nn(C)c2C)cc1,0% (inactive)
20,c1ccc2c(c1)nc(-c1ccncc1)n1nnnc21,11% (inactive)
21,CCCN1C(=O)c2cc(C(=O)O)ccc2C1O (configuration not stated),0% (inactive)
22,COc1cccc(NC(=O)CSc2nnnn2C(C)C)c1,6% (inactive)
23,Cc1cc(C)nc(N2CCC(C(=O)Nc3ccc4c(c3)CCC4)CC2)n1,5% (inactive)
24,Cn1c(=O)c2[nH]cnc2n(C)c1=O,1% (inactive)

row,SMILES,inhibition
1,O=C(OCC(=O)N1CCc2ccccc21)C1=COCCO1,0% (inactive)
2,CC(C)(O)C#Cc1ccc(C(=O)N2CCN(C(=O)c3ccco3)CC2)cc1,0% (inactive)
3,COC(=O)c1sccc1NC(=O)c1ccco1,1% (inactive)
4,CCOC(=O)N1CCC(NC(=O)Cn2cc3c(n2)CCC(C)C3)CC1 (configuration not stated),0% (inactive)
5,CCCCOc1ccc(C(=O)N2CCC(C)CC2)cc1,0% (inactive)
6,Cc1sc2nc(SCc3nc4ccccc4[nH]3)n(Cc3ccco3)c(=O)c2c1C,2% (inactive)
7,O=C(CN1CCC(NC(=O)c2ccc(F)cc2)CC1)NCc1ccccc1F,5% (inactive)
8,COCCNC(=O)C(c1cccs1)N(C(=O)Cn1nnc2ccccc21)c1ccccc1 (configuration not stated),6% (inactive)
9,CC(=O)Nc1cc(NC(C)=O)cc(C(=O)OCC(=O)N2CC(C)OC(C)C2)c1 (configuration not stated),2% (inactive)
10,COc1ccccc1Nc1nc(N)nc(CN2CCN(c3ccccc3F)CC2)n1,0% (inactive)
11,CN1C(=O)c2oc3ccccc3c(=O)c2C1c1ccccn1 (configuration not stated),0% (inactive)
12,Cc1cccc(C)c1NC(=O)C1CCCCN1C (configuration not stated),0% (inactive)
13,COc1ccc(S(=O)(=O)N2CCN(S(=O)(=O)c3ccc4c(c3)OCCO4)CC2)cc1C,0% (inactive)
14,COc1ccc2c(c1)[nH]c1c(=O)n(CCN(C)C)cnc12,0% (inactive)
15,CCc1nnc(NC(=O)CSc2nnc3scc(-c4ccc(C)cc4)n23)s1,0% (inactive)
16,CCOC(=O)c1ccc(Oc2nc(SC)nc(N(C)C)n2)cc1,1% (inactive)
17,CCOC(=O)N1CCC(c2cc(=O)n3[nH]c(C)c(-c4ccc(F)cc4)c3n2)CC1,0% (inactive)
18,COc1ccccc1CC1(C)NC(=O)N(CC(=O)Nc2cc(C)on2)C1=O (configuration not stated),1% (inactive)
19,CCOC(=O)Nc1cc(OCC)c(NC(=O)C2CC2)cc1OCC,0% (inactive)
20,COc1ccc(NC(=O)CN(c2ccc(C(C)C)cc2)S(=O)(=O)c2c(C)noc2C)cc1OC,0% (inactive)
21,Cc1ccc(S(=O)(=O)NC(=O)c2cc(C)n(CCCn3ccnc3)c2C)cc1,2% (inactive)
22,COC(=O)C1=C(C)C(c2cccs2)NC(=O)N1C (configuration not stated),0% (inactive)
23,COc1cccc(NC(=O)C2CCCN2C(=O)Nc2cccc(F)c2)c1 (configuration not stated),0% (inactive)
